Measured values reported in PubChem BioAssay (NCATS).
Records with an inconclusive call do not appear. The source made the active and inactive calls. Calls come from the whole dose curve; as a rule, active = well fitted curve in the direction sought with a large enough effect; inconclusive = small, poorly fitted or top-dose-only effect, or another doubt; inactive = no such curve, though single readings can be large; an effect the other way counts as inactive or inconclusive.

Assays:
NIH3T3 = assay: qHTS assay to identify novel small-molecules to repurpose for Merkel cell carcinoma treatment (AID 1296009); details: MCC and control cell lines, CellTiter-Glo viability, 72 h; at 44.8 µM (top of the series) unless noted; note: nearly all actives have a fitted effect of over 60% in size
Procedure, shortened: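 Cells were treated for 72 hr at 37 degree celsius with compounds in 8- or 11-point dose response. Viability was read by CellTiter-Glo luminescence, normalized to no-cell (cytotoxicity) and DMSO controls.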

C33A = assay: Primary qHTS to identify gynecologic anti-cancer compounds using libraries of approved drugs and bioactive compounds (AID 1345084); details: Gynecologic cancer cell panel viability, ATPlite luminescence, 48 h; series mostly up to 57.5 µM; note: nearly all actives have a fitted effect of over 55% in size
Procedure, shortened: (§1)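 Five-concentration response, 48 h; readout is ATP-driven luciferase luminescence.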

CAOV3 = assay: as above; details: Gynecologic cancer cell panel viability, ATPlite luminescence, 48 h; series mostly up to 57.5 µM
Procedure, shortened: as §1

CASKI = assay: as above; details: Gynecologic cancer cell panel viability, ATPlite luminescence, 48 h; series mostly up to 57.5 µM
Procedure, shortened: as §1

Es-2 = assay: as above; details: Gynecologic cancer cell panel viability, ATPlite luminescence, 48 h; series mostly up to 57.5 µM
Procedure, shortened: as §1

HeLa = assay: as above; details: Gynecologic cancer cell panel viability, ATPlite luminescence, 48 h; series mostly up to 57.5 µM
Procedure, shortened: as §1

Hek293T = assay: as above; details: Gynecologic cancer cell panel viability, ATPlite luminescence, 48 h, control line for the selectivity index; series mostly up to 57.5 µM
Procedure, shortened: as §1

JEG-3 = assay: as above; details: Gynecologic cancer cell panel viability, ATPlite luminescence, 48 h; series mostly up to 57.5 µM
Procedure, shortened: as §1

OV90 = assay: as above; details: Gynecologic cancer cell panel viability, ATPlite luminescence, 48 h; series mostly up to 57.5 µM
Procedure, shortened: as §1

PA-1 = assay: as above; details: Gynecologic cancer cell panel viability, ATPlite luminescence, 48 h; series mostly up to 57.5 µM
Procedure, shortened: as §1

Tov-21-G = assay: as above; details: Gynecologic cancer cell panel viability, ATPlite luminescence, 48 h; series mostly up to 57.5 µM
Procedure, shortened: as §1

Tov112D = assay: as above; details: Gynecologic cancer cell panel viability, ATPlite luminescence, 48 h; series mostly up to 57.5 µM
Procedure, shortened: as §1

SKOV3 = assay: as above; details: Gynecologic cancer cell panel viability, ATPlite luminescence, 48 h; series mostly up to 57.5 µM
Procedure, shortened: as §1

Measured: Potency

CCCN(CCN1CCN(c2ccccc2OC)CC1)C1CCc2ncsc2C1 (stereo not drawn)
inactive: NIH3T3 | C33A | CAOV3 | CASKI | Es-2 | HeLa | Hek293T | JEG-3 | OV90 | PA-1 | Tov-21-G | Tov112D

CC1=C2C3OC(=O)C(C)C3(O)CCC2(C)CCC1 (stereo not drawn)
inactive: NIH3T3 | C33A | CAOV3 | CASKI | Es-2 | HeLa | Hek293T | JEG-3 | OV90 | PA-1 | SKOV3 | Tov-21-G | Tov112D

O=C(OC[C@H]1O[C@@H](Oc2ccccc2CO)[C@H](O)[C@@H](O)[C@@H]1O)c1ccccc1
inactive: NIH3T3 | C33A | CAOV3 | CASKI | Es-2 | HeLa | Hek293T | JEG-3 | OV90 | PA-1 | SKOV3 | Tov-21-G | Tov112D

O=C(/C=C/c1ccc(O)cc1)O[C@@H]1C[C@@](O)(C(=O)O)C[C@@H](O)[C@@H]1O
inactive: NIH3T3 | C33A | CAOV3 | CASKI | Es-2 | HeLa | Hek293T | JEG-3 | OV90 | PA-1 | Tov-21-G | Tov112D

COC(=O)C1=CO[C@@H](O[C@@H]2O[C@H](CO)[C@@H](O)[C@H](O)[C@H]2O)[C@@H]2C(C)CC(=O)[C@]12O (stereo partly drawn)
inactive: NIH3T3 inactive [at 17.4 µM] | C33A | CAOV3 | CASKI | Es-2 | HeLa | Hek293T | JEG-3 | OV90 | PA-1 | Tov-21-G | Tov112D

CC1=C2C(=O)C=C(CO[C@@H]3O[C@H](CO)[C@@H](O)[C@H](O)[C@H]3O)[C@@H]2[C@H]2OC(=O)[C@H](C)[C@@H]2[C@@H](O)C1
inactive: NIH3T3 inactive [at 17.4 µM] | C33A | CAOV3 | CASKI | Es-2 | HeLa | Hek293T | JEG-3 | OV90 | PA-1 | SKOV3 | Tov-21-G | Tov112D

C=C(C)[C@@H]1CC[C@]2(C(=O)O)CC[C@]3(C)C(CCC4[C@]5(C)C(CC[C@]43C)C(C)(C)[C@@H](O)[C@@H]5C(=O)O)C12 (stereo partly drawn)
inactive: NIH3T3 inactive [at 17.4 µM] | C33A | CAOV3 | CASKI | Es-2 | HeLa | Hek293T | JEG-3 | OV90 | PA-1 | SKOV3 | Tov-21-G | Tov112D

CC1=CC(=O)CC(C)(C)C1/C=C/C(C)OC1OC(COC2OCC(O)C(O)C2O)C(O)C(O)C1O (stereo not drawn)
inactive: NIH3T3 inactive [at 17.4 µM] | C33A | CAOV3 | CASKI | Es-2 | HeLa | Hek293T | JEG-3 | OV90 | PA-1 | SKOV3 | Tov-21-G | Tov112D

COc1cn(-c2ccc(-n3cccn3)cc2F)nc(-c2ccnn2-c2ccccc2)c1=O
inactive: NIH3T3 | C33A | CAOV3 | CASKI | Es-2 | HeLa | Hek293T | JEG-3 | OV90 | PA-1 | SKOV3 | Tov-21-G | Tov112D

CN(C)CC(c1ccc(O)cc1)C1(O)CCCCC1 (stereo not drawn)
inactive: NIH3T3 | C33A | CAOV3 | CASKI | Es-2 | HeLa | Hek293T | JEG-3 | OV90 | PA-1 | SKOV3 | Tov112D

Cn1cc(Nc2cnccc2C(=O)O)c2cccnc21
inactive: NIH3T3 | C33A | CAOV3 | CASKI | Es-2 | HeLa | Hek293T | JEG-3 | OV90 | PA-1 | SKOV3 | Tov-21-G | Tov112D

COC(=O)c1ccccc1O[C@@H]1O[C@H](CO[C@@H]2OC[C@@H](O)[C@H](O)[C@H]2O)[C@@H](O)[C@H](O)[C@H]1O
inactive: NIH3T3 inactive [at 17.4 µM] | C33A | CAOV3 | CASKI | Es-2 | HeLa | Hek293T | JEG-3 | OV90 | PA-1 | SKOV3 | Tov-21-G | Tov112D

CC(C(=O)Nc1cc(C#N)ccc1CCCC(=O)O)c1ccc(F)c2ccccc12 (stereo not drawn)
inactive: NIH3T3 | C33A | CAOV3 | CASKI | Es-2 | HeLa | Hek293T | JEG-3 | OV90 | PA-1 | SKOV3 | Tov-21-G | Tov112D

C[C@H]1[C@H](C)CC[C@]2(C(=O)O)CC[C@]3(C)C(=CCC4[C@@]5(C)C[C@@H](O)[C@H](O)C(C)(C)C5CC[C@]43C)[C@H]12 (stereo partly drawn)
inactive: NIH3T3 inactive [at 17.4 µM] | C33A | CAOV3 | CASKI | Es-2 | HeLa | Hek293T | JEG-3 | OV90 | PA-1 | SKOV3 | Tov-21-G | Tov112D
